# High-throughput results: PubChem, several laboratories
# m5-HT2A agonist = activates the mouse 5-HT2A serotonin receptor. P35363. CHO-K1 mHTR2A beta-arrestin complementation, luminescence; percent of 30 µM serotonin response. activation, % at 7.6 µM. 360,000 tested, 0.66% active;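 active = activation above a run cutoff, the mean activation of all tested compounds plus 3 SD, cut at about 14% in these data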;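 note: 0% = plate median of compound wells and 100% = 30 µM serotonin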
# ABHD5 PLIN5 PPI = inhibitors of human ABHD5-perilipin-5 interaction; Split G. princeps luciferase complementation, luminescence, 4 h; Q00G26+Q8WTS1; 360,000 tested, 0.78% active; inhibition, % at 4 µM; AID 602281;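 active = inhibition above the mean inhibition across every tested compound plus 3 SD, cut at about 22% in these data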;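 note: 0% = DMSO only wells and the 100% control is not disclosed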
# Target sequence (Q00G26 whole entry, looked up): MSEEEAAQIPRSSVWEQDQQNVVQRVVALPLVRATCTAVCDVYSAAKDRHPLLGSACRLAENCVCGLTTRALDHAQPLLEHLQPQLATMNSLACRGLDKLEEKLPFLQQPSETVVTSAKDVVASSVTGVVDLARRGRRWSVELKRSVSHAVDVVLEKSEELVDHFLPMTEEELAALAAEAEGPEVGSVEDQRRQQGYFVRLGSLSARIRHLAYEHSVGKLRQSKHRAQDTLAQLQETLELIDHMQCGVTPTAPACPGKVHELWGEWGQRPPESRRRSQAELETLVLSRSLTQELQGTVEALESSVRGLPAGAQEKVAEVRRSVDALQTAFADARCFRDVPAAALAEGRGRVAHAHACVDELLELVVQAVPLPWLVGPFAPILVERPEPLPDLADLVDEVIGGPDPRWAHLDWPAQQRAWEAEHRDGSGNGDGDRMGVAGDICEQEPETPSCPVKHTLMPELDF
# Target sequence (Q8WTS1 whole entry, looked up): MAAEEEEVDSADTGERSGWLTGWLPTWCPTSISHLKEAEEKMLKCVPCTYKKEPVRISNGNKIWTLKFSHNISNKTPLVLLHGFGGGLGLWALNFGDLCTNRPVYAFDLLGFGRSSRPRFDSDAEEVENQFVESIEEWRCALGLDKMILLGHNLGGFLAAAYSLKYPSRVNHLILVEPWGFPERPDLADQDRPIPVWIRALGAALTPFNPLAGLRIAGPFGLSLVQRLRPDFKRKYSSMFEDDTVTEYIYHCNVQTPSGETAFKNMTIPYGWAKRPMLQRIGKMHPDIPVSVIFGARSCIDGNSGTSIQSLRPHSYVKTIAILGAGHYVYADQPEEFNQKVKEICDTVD
# Beta2AR agonist = agonists of human beta-2 adrenergic receptor inducing internalization | P07550 | Am2.2-beta2AR cells, FAP receptor internalization, flow cytometry | response, % (concentration not given with the values) | 340,000 tested, 0.43% active | AID 504454;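 active = response above a set limit, near 3 SD of response in nonfluorescent compounds, cut at about 42% in these data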
# Granule exo inh = blocks lytic granule exocytosis; TALL-104 LAMP-1 surface exposure, flow cytometry; cells stimulated with thapsigargin and PMA; inhibition, % at 10 µM; 360,000 tested, 0.66% active; AID 651702;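 active = inhibition above about 55%, limit read from the data; inconclusive = no clear call, values can overlap the other calls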
# NTR1 agonist = NTR1 (human) agonism; P30989; NTR1-U2OS beta-arrestin-GFP spot imaging, agonist mode; activation, % at 20 µM; 330,000 tested, 0.17% active; AID 493036;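 active = activation at or above 40% of the spot to cytoplasm intensity ratio, with at least 20 cells analyzed; inconclusive = wells under 20 cells, flagged as cytotoxic or low count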;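 note: 0% = DMSO without peptide and 100% = 100 nM NTR1 peptide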
# An asterisk follows results filed as active; ? = inconclusive; / = no result given. Only some compounds are listed: those with a hit (about 2.3% of all), similar ones and a draw of the others.
SMILES,m5-HT2A agonist,ABHD5 PLIN5 PPI,Beta2AR agonist,Granule exo inh,NTR1 agonist
COC(=O)c1ccc(CNCC(O)COc2ccc(-c3ccccc3)cc2)cc1 (stereo not drawn),5.6,4.0,-5.5,-11.7,3.3
O=C(c1ccco1)N1CCN(C(=S)Nc2ccccc2Cl)CC1,15.1*,0.8,0.0,6.9,-0.7
CCCCOn1c(C)c(C(=O)OCC)c2c3no[n+]([O-])c3ccc21,-1.4,0.4,-13.6,4.4,4.5
CC(=O)Nc1cccc(C(=O)/C=C/c2ccc(/C=C/C(=O)c3cccc(NC(C)=O)c3)cc2)c1,/,/,/,/,11.1
Nc1[nH]c(C(=O)c2ccccc2)c(-c2ccc(Cl)cc2Cl)c1C(=O)c1ccc(Br)cc1,11.3,-1.7,/,-11.3,/
COc1cc(C(=O)OCc2cc(=O)c(O)co2)ccc1OC(F)F,-1.9,6.9,6.8,2.4,-0.6
COc1ccc(NC(=O)c2ccc(S(=O)(=O)N3CCCC3)cc2)cc1OC,-2.4,3.9,0.0,-3.0,1.4
O=C(Nc1ccc(N2CCOCC2)cc1)NC1CCCCC1,15.5*,2.6,-0.1,4.3,-0.7
C=CCn1c(=O)/c(=C\c2ccccn2)s/c1=C(/C#N)C(=O)NCC1CCCO1 (stereo not drawn),5.0,0.3,7.8,3.3,20.9
CCCCc1ccc(NC(=O)CSC2=NN3CCCC(=O)N=C3S2)cc1,1.1,-3.0,71.5*,-0.5,2.0
COc1cc(C=C2Cc3ccccc3C2=O)cc(OC)c1OC,3.2,22.3*,/,-13.3,/
Cc1ccc(NC(=O)CN2CCN(C(=O)c3ccco3)CC2)cc1,-0.7,-4.2,1.0,-0.8,0.8
CCOc1ccc(Nc2nc(N)nc(CCl)n2)cc1,5.6,1.1,26.4,60.2*,8.5
Cc1cccc(Nc2nc(N)nc(CCl)n2)c1,2.1,6.2,-6.0,69.7*,-0.8
O=C(C=P(c1ccccc1)(c1ccccc1)c1ccccc1)c1ccccc1-c1ccccc1C(=O)C=P(c1ccccc1)(c1ccccc1)c1ccccc1,-1.7,26.0*,103.8*,12.4,/
O=C(N/N=C/c1ccccn1)c1sc2ccccc2c1Cl,-7.2,5.1,18.9,60.2*,3.6
COc1ccccc1CNC(=O)COC(=O)c1cc(=O)[nH]c2ccccc12,3.4,-1.4,-6.9,2.3,-0.9
NNC(=O)CNS(=O)(=O)c1ccc([N+](=O)[O-])cc1,-2.4,-0.1,2.0,-1.5,-1.3
COc1ccc(OC)c(N(CC(=O)N2CCOCC2)S(C)(=O)=O)c1,0.0,1.1,11.0,-5.4,3.1
O=C(Nc1ccc(CN2CCOCC2)cc1)c1ccc2ccccc2c1,-7.2,2.7,9.7,-0.7,1.5
Cc1ccc(Cn2nc3c4cc(F)ccc4n(Cc4ccc(F)cc4)cc-3c2=O)cc1,2.1,-6.0,6.5,1.5,0.5
CCOc1ccccc1N(C(=O)c1snc(C(N)=O)c1N)C(C(=O)NC1CCCC1)c1cccs1 (stereo not drawn),2.9,-3.1,4.2,74.4*,1.0
NC(=O)c1cc([N+](=O)[O-])c(Cl)cc1NCc1cccnc1,-2.1,-1.0,-3.3,-4.6,3.8
CCCNC(=O)C1(C)CCN(CCC(=O)c2ccc(Br)cc2)C1 (stereo not drawn),1.8,3.9,/,-10.0,/
COc1cccc(OC)c1OCCCCn1cnc2ccccc2c1=O,-0.5,-5.8,-3.8,0.8,0.7
SMILES,m5-HT2A agonist,ABHD5 PLIN5 PPI,Beta2AR agonist,Granule exo inh,NTR1 agonist
CC(=O)N1/C(=C/c2ccc(N(C)C)cc2)C(=O)c2ccccc21,-6.0,19.3,45.3*,-2.3,/
COc1ccccc1N1C(=O)CC(Sc2nccc(C)n2)C1=O (stereo not drawn),12.2,5.3,-11.4,-2.7,1.8
O=C(NCCCN1CCN(c2cccc(Cl)c2)CC1)c1ccc(N2CCCC2=O)cc1,4.5,6.8,-1.5,2.0,-0.1
COc1ccc2c(n1)Sc1nc3ccccc3nc1N2,0.6,-4.0,-137.5,61.6*,/
CCOC(=O)C1CCN(c2nc3c(C)cccn3c(=O)c2/C=C(\C#N)S(=O)(=O)c2ccccc2)CC1,-0.6,10.0,13.1,84.0*,12.6
Cc1ccc(CCC(=O)Nc2ccc([N+](=O)[O-])cc2)o1,-3.9,9.4,-8.6,-4.2,-1.3
CC(C)c1ccc(S(=O)(=O)/N=C2/C=C(Sc3ncn[nH]3)C(=O)c3ccccc32)cc1,0.9,14.8,22.3,98.5*,/
CC(C)(C)S(=O)N1Cc2cc(C(=O)NCc3ccc4c(c3)OCO4)nc(-c3cccc(-c4cc5ccccc5o4)c3)c2[C@@H]1CCO (stereo partly drawn),-1.7,23.6*,/,51.0,/
Cn1cnc2nc(Cl)nc(Cl)c21,0.2,-1.2,61.6*,0.3,/
COC1=C(Br)C(=O)c2ncccc2C1=O,4.0,-28.4,-15.6,107.1*,/
CC(C)OC(=O)C(C(=O)C(F)(F)F)c1cc(NS(=O)(=O)c2ccc3ccccc3c2)c2ccccc2c1O (stereo not drawn),-1.4,41.2*,18.4,26.5,18.6
CC(C)Cc1ccc(C(C)/C=C2/CCC(CN3CCCCC3)C2=O)cc1 (stereo not drawn),2.2,22.5*,25.1,48.0,/
COc1ccc(Cl)cc1C(=O)Nn1c(-c2cccs2)nc2ccccc2c1=O,3.1,-6.7,67.8*,-0.1,-2.0
COC(=O)[C@H](C)NC(=O)Nc1ccccc1F,-0.1,0.9,-2.0,10.2,0.1
CCc1cc(=O)oc2c(C)c(OCC(=O)NCC3CCC(C(=O)O)CC3)ccc12 (stereo not drawn),6.1,7.1,31.2,-6.2,-2.6
Cn1c(N=Nc2ccccc2)nc2ccccc21,0.5,-6.5,-16.9,3.3,-0.1
Cc1ccc(S(=O)(=O)N2[C@@H](c3ccc(C(C)(C)C)cc3)C(C(=O)O)=CC[C@H]2c2ccc(Cl)cc2)cc1,2.5,-11.4,3.9,-3.4,13.1
CSc1ccccc1NC(=O)CN(C)C(C)C(=O)NCc1ccc2c(c1)OCO2 (stereo not drawn),5.8,0.3,11.4,-3.3,1.4
c1ccc(Cc2nnc(N3CCCCC3)c3ccccc23)cc1,8.8,-9.1,-6.7,3.1,4.2
O=C(NCCc1cccnc1)C1CCC(=O)N(CCc2cccc(F)c2)C1 (stereo not drawn),7.2,22.1*,5.6,-1.7,-0.7
Cc1ccc(OCCn2cc(C#N)c3ccccc32)cc1,-4.2,1.1,5.5,68.0*,1.7
